A selection: hits, their analogues and other compounds. The true share with any hit is near 7.5%.
Giardia FBPA inh = qHTS Assay for Inhibitors of Fructose-1,6-bisphosphate Aldolase from Giardia Lamblia | purified Giardia FBPA | 290,000 tested, 0.71% active | Potency, µM (top dose mostly 59.6 µM), inactives show at the top dose activity, negative = inhibition, most hits filed as inhibitors; further: potency means the concentration at half of the fitted maximal effect; nearly all actives have a fitted effect of over 55% in size
Target sequence (A8B2U2 whole entry, looked up): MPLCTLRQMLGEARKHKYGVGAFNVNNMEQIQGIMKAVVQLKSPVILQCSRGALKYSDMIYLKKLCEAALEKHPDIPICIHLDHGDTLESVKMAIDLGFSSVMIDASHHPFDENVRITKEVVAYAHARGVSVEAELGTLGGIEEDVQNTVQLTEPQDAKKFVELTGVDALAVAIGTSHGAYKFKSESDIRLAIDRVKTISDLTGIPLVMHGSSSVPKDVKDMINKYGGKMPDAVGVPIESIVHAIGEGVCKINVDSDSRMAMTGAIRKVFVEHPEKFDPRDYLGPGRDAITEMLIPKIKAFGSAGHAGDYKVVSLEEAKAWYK
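40 nM FBPA preincubated 10 min at RT with compound (up to 57.5 uM final), then substrate plus GAPDH/TPI/NAD/arsenate coupling and diaphorase/resazurin added. Fluorescence read after 20 min at RT, 525/598 nm.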
VACV mCherry inh = qHTS for Stage-Specific Inhibitors of Vaccinia Orthopoxvirus: mCherry Reporter Primary qHTS | AID 720579, 2013 | Vaccinia virus mCherry reporter infection, fluorescence | Potency, µM (doses to about 36.5 µM), inactives show at the highest dose activity change, negative = inhibition, most hits filed as inhibitors | 310,000 tested, 0.63% active; calls by dose curve; tested in A549 cells; further: potency means the concentration at half of the fitted maximal effect; nearly all actives have a fitted effect of over 35% in size
Vaccinia Venus = qHTS for Stage-Specific Inhibitors of Vaccinia Orthopoxvirus: Venus Reporter Primary qHTS; 330,000 tested, 0.46% active; Potency, µM (titrated, usually from 36.5 µM), without a hit: at the top dose activity change, negative = inhibition, usual class: inhibitors; Vaccinia virus Venus reporter expression, fluorescence; calls by dose curve; tested in A549 cells; further: potency means the concentration at half of the fitted maximal effect; nearly all actives have a fitted effect of over 30% in size
FMDV antiviral = High Throughput Screening for Foot and Mouth Disease Virus Antivirals; 410,000 tested, 1.2% active; Potency, µM (doses to about 57.9 µM), inactives show at the top dose activity change, negative = inhibition, most hits filed as inhibitors; FMDV antiviral cell-based qHTS; AID 1159524, 2015; calls by dose curve; tested in HEK293T cells; further: read-out not given here; potency means the concentration at half of the fitted maximal effect; nearly all actives have a fitted effect of over 45% in size
HCMV antiviral = qHTS Assay for inhibitors of the human cytomegalovirus (HCMV); activity change, negative = inhibition, % at 57.5 µM; AID 1259415, 2018; HFF cells, HCMV-luciferase reporter, 72 h; stronger effect = lower value; 410,000 tested, 4.5% active; in the data active means activity change below about -60%; inconclusive means no clear call, values can overlap the other calls; inactive means above about -39%
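Human foreskin fibroblasts infected with luciferase-reporter HCMV at MOI 1 PFU/cell, compounds at two doses. Luciferase measured 72 h post infection; normalized to buffer-only basal and Salinomycin (10uM) controls.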
HCV inh = qHTS Assay for Inhibitors of Hepatitis C Virus (HCV). Huh7.5.1 HCVcc-Cre infection, luciferase reporter, 44 h. 340,000 tested, 3.4% active. Potency, µM (doses to about 41.8 µM), for inactives: top-dose activity change, negative = inhibition, hits mostly inhibitors; further: potency means the concentration at half of the fitted maximal effect
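Cells (1,000/well) were plated 4 h before compound, then infected with HCVcc-Cre virus (~0.5 moi). After 44 h further culture, infection was read as luciferase luminescence following a 15 min substrate incubation at room temperature.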
Active calls of the source: *; i = inactive; ? = inconclusive; / = not tested or not shown; [ ] = another dose, or the depositor's remark. Unless noted, the call rests on the fitted dose curve; in most records, active means well fitted curve in the direction sought with a large enough effect; inconclusive means small, poorly fitted or top-dose-only effect, or another doubt; inactive means no such curve, though single readings can be large; an effect the other way counts as inactive or inconclusive. On the % scale 0 is the no-effect control and ±100 the full control effect.

SMILES	Giardia FBPA inh	VACV mCherry inh	Vaccinia Venus	FMDV antiviral	HCMV antiviral	HCV inh
COc1ccc(C(=O)N/N=C/c2ccccc2OC(=O)c2ccccc2)cc1	2%	2µM*	?	61%	-97*	?
Cc1cccc(Nc2nnc(-c3ccc(C)c(S(=O)(=O)N4CCN(C)CC4)c3)c3ccccc23)c1	/	?	-29%	-9%	-69*	/
Cc1cccc(-n2cc[nH]c2=S)c1C	-11%	-14%	-2%	-13%	-69*	3%
O=C(N/N=C\c1cc(Br)ccc1O)c1ccc(S(=O)(=O)N2CCCCC2)cc1	4%	5µM*	?	-2%	-100*	3.5µM*
C=CCOc1ccc(Br)cc1/C=C1/SC(=Nc2ccc(C(=O)O)cc2)NC1=O	17%	/	/	2%	-15	7%
COc1ccc(N/C=C(\C#N)c2ccc(OCCCF)cc2)cc1	0%	-5%	-2%	4%	-91*	?
Nc1cccc(Oc2ccc3c(c2)C(=O)NC3=O)c1	-8%	-3%	2%	-5%	69	-16%
CCc1c(-c2ccccc2OC)ncn1Cc1cccc(-c2ccccc2)c1	/	?	?	0%	-98*	/
FC(F)(F)c1cnc(NNC(=S)Nc2ccccc2Cl)c(Cl)c1	23%	?	?	10µM*	-100*	?
Cc1cnc(SCc2ccccn2)nc1C1CCCN(C(=O)c2coc3c2C(=O)CCC3)C1 (stereo not given)	/	-24%	-20%	-7%	/	/
O=C1C(Nc2ccc(O)cc2)=C/C(=N/S(=O)(=O)c2cccs2)c2ccccc21	?	?	2µM*	13µM*	-99*	3.5µM*
CCCNC(=O)OC[C@@H]1O[C@H](CCO/N=C(\C)CCC(=O)OC[C@@H]2O[C@H](C#Cc3ccccc3)C=C[C@@H]2Oc2ccc(C)cc2)C=C[C@@H]1Oc1ccc(OC)cc1	0%[12.9 µM]	/	/	/	/	/
O=C1CN(C(=O)Cn2ncc(Cl)c(Cl)c2=O)c2ccccc2N1	-4%	?	?	?	-95*	5.6µM*
Cc1oc2ccc(O)c(CN(C)Cc3ccccc3)c2c1C(=O)Nc1ccccc1	/	-5%	-22%	-25%	-81*	/
O=S(=O)(c1cccc(-c2csc(N/N=C/c3ccco3)n2)c1)N1CCOCC1	-10%	/	/	28µM*	?	?
Cc1nc(NC(=O)CSc2nnc(C3CC3)n2N)c(Cl)cc1Cl	/	/	/	4%	-27	7%
O=C(CCCOc1ccc(Cl)cc1Cl)N/N=C/c1ccccc1	?	-20%	?	-8%	-25	-20%
COC(=O)C=CC(=NNc1ccccc1)c1ccccc1	/	?	-5%	-20%	46	22µM*
Cc1cccc(/C=N/NC(=O)c2cccc([N+](=O)[O-])c2)n1	?	-4%	-16%	-15%	-23	-12%
O=C(COC(=O)c1ccc2c(c1)OCCO2)NCc1ccc(Cl)cc1	/	i	-22%	-21%	19	/
COC(=O)C(c1ccccc1)(c1cn(C)c2ccccc12)C(Nc1ccc(Cl)cc1)c1ccccc1 (stereo not given)	/	/	/	/	-27	/
COc1cccc(C(=O)OCCN2CCCCC2)c1	-11%	/	-3%	4%	-100*	16%
O=C1CN(CCN2CC(=O)NC(=O)C2)CC(=O)N1	/	44%	10%	/	/	/
Cc1cccc2sc(NNC(=O)c3ccc(S(=O)(=O)N4CC(C)CC(C)C4)cc3)nc12 (stereo not given)	?	28µM*	?	?	-99*	?
O=c1c2ccccc2ncn1-c1ccc(Cl)cc1Cl	0%	/	/	-21%	-21	-19%
SMILES	Giardia FBPA inh	VACV mCherry inh	Vaccinia Venus	FMDV antiviral	HCMV antiviral	HCV inh
Cc1oc(-c2ccc(Cl)cc2)nc1CN1CCCC(C(=O)NCc2cccnc2)C1 (stereo not given)	12%	/	/	?	-84*	1µM*
CN(Cc1cccc2ncccc12)C(=O)c1cnn(-c2ncc3c(n2)-c2ccccc2CC3)c1C1CC1	/	-29%	?	28µM*	/	/
Cc1ccc(NC(=O)CN2C(=O)NC3(CCCCC3)C2=O)cc1S(=O)(=O)N1CCOCC1	/	i	1%	-22%	18	7%
CCCOc1ccc(F)cc1-c1cc(C(=O)Nc2ccc(C)c(NS(C)(=O)=O)c2)[nH]n1	/	?	-30%	35µM*	-32	/
CCn1c2ccccc2c2cc(NC(=O)C(=O)N3CCOCC3)ccc21	-3%	-24%	-9%	53%	48	11µM*
Cc1ccc(CCNC(=O)CCCn2c(=O)c3ccccc3n(Cc3ccccc3C#N)c2=O)cc1	/	-13%	-6%	-24%	-6	/
CCOC(=O)c1c(C)[nH]c(NC(=O)NNC(=O)c2ccc(OC)cc2)c1C	/	/	/	-12%	-21	-3%
COc1ccc(CNC(=O)Cn2c(=O)c3cccn3c3cccnc32)cc1	/	-5%	2%	1%	-22	/
CCN(C)C(=O)c1coc(N2CCN(Cc3cccc(F)c3)C2=O)n1	/	/	/	/	-11	/
COCCn1c(=N)c(C(=O)NCc2ccco2)cc2c(=O)n3ccccc3nc21	-15%	1%	1%	-13%	12	-29%
COc1ccc(Nc2sc(C(=O)c3ccc(Cl)cc3)c(N)c2C(=O)Nc2ccccc2OC)cc1	0%	/	/	-24%	?	?
Cc1ccc(C(=O)Nc2cccc(S(=O)(=O)N3CCCCC3)c2)cc1[N+](=O)[O-]	/	/	/	?	-34	7.1µM*
CCOC(=O)c1sc(NC(=O)CNCc2ccccn2)c(C(=O)OCC)c1C	0%	?	-10%	?	-11	4%
CCOC(=O)N1CCC(NC(=O)c2ccc3c(c2)N(Cc2ccc(F)cc2)CCS3)CC1	14%	-19%	-18%	?	-25	18µM*
Cc1cccc(CNC(=O)c2cnn(-c3nccc(-c4ccccc4C(F)(F)F)n3)c2C)n1	/	-10%	-12%	-10%	/	/
COc1ccc(C2c3cc(OC)c(OC)cc3CC(=O)N2c2ccc(C)cc2)cc1 (stereo not given)	/	-6%	-6%	-30%	22	/
Nc1nc(=S)c2n[nH]nc2[nH]1	/	-9%	-9%	/	/	/
CCC(C)N(CC(=O)Nc1cccc(C)c1C)C(=O)CCl (stereo not given)	-1%	4.5µM*	?	16µM*	/	1.3µM*
Cc1nn(Cc2c(F)c(F)c(F)c(F)c2F)c(C)c1NC(=O)c1ccc(COc2ccccc2Cl)o1	-3%	?	?	-26%	-66*	16µM*
COc1ccc(N2CCN(C(=O)NCc3ccc(OC)c(OC)c3)CC2)cc1	3%	-1%	-11%	2%	-68*	7%

High-throughput results (PubChem BioAssay)
